# Reference: PubChem BioAssay
# Values joined by “and” are separate entries in the source; they are usually repeats but may differ in a detail not shown here. Identical values can stand only once. Inconclusive results are not listed. For some of these results: Measured potencies and affinities stand elsewhere. Active and inactive are the calls of the source. Unless noted, how the calls were made is not given here.
# Tests used:
# [1] = target: ATP-dependent translocase ABCB1 (Homo sapiens) (UniProt P08183); experiment: MDR1 (ABCB1) efflux transporter inhibition, cell-based (AID 377; in the data active means fluorescence slope change above about 50%); settings: MDR1-expressing cells, fluorescent substrate accumulation slope; stronger effect = higher value; concentration not given here
# [2] = polyglutamine-triggered caspase-3 activation inhibitors, cell-based (AID 1583); settings: polyglutamine-induced caspase-3 activation, cell assay; stronger effect = higher value;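 tested at 10 µM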
# [3] = suppressors of polyQ aggregation in yeast, 75Q-TubU reporter (AID 1593); settings: Yeast 75Q polyglutamine aggregation reporter
# [4] = rescue of polyQ-huntingtin neuronal dysfunction in worms, whole organism, C. elegans mechanosensory neurons, N-terminal huntingtin (AID 1599); settings: touch response, stronger effect = higher value
# [5] = inhibitors of mitochondrial cytochrome c release, biochemical, purified mitochondria (AID 1603); settings: stronger effect = lower value;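 further: mouse liver mitochondria challenged with calcium chloride; signal normalized to the plate average as 100%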
# [6] = inhibitors of polyQ protein aggregation (AID 1604); settings: polyglutamine-induced protein aggregation inhibition assay; stronger effect = higher value; tested at 2.5 µM
# [7] = enhancers of glutamate uptake in motor neurons, MN-1 cell line (AID 1612); settings: MN-1 motor neuron cells, stronger effect = higher value;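 further: tested at 1 µM final; 0% = mean of DMSO vehicle wells on each plate; positive means more glutamate uptake than control and negative means less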
# [8] = reducers of polyQ inclusions in PC12 cells, cell-based, NGF-treated PC12, GFPQ80 (AID 1614); settings: PC12 NGF-treated GFP-polyQ80 inclusion reduction;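 further: lower means fewer inclusions and 0 means no inclusions at all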
# [9] = suppressors of polyglutamine aggregation in yeast, 75Q-TubH (AID 1616); settings: S. cerevisiae 75Q-TubH polyglutamine aggregation suppression; stronger effect = higher value
# [10] = hESC survival regulators, cell-based (AID 493140); settings: human embryonic stem cell survival screen; stronger effect = higher value;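 further: cells exposed to compounds for four days before counting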
# [11] = liver-stage malaria parasite growth inhibition, primary screen, cell-based, HepG2, luciferase luminescence, HepG2 viability (AID 624349; in the data active means parasite load remaining mostly below about 12%, no sharp cut-off; inactive means mostly above about 10%;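 further: 100% = mean of DMSO negative control wells on the same plate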); settings: P. berghei liver stage in HepG2, luciferase luminescence, concentration not given here; parasite load remaining: stronger effect = lower value; viability: measured here: HepG2 viability without parasites
# [12] = target: 6-phosphogluconate dehydrogenase, decarboxylating (Homo sapiens) (UniProt P52209); experiment: 6PGD enzyme inhibitors, primary screen, biochemical, human, recombinant enzyme, NADPH absorbance (AID 1159550;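 active means at least 20% inhibition of 6-phosphogluconate dehydrogenase activity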); settings: recombinant 6PGD, NADPH absorbance 341 nm; at 10 µM; stronger effect = higher value
# [13] = differential killing of epithelial or mesenchymal cells, primary screen, imaging, PC-3E GFP, TEM4-18 mCherry, co-culture (AID 1345086;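 active means compounds killing one labelled cell type while sparing the other, by normalised counts and ratio limits, not self-fluorescent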;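 on all read-outs here: cells exposed to compound for 72 h before imaging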;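 on red/green cell ratio (normalised): normalised mesenchymal count divided by normalised epithelial count so high means epithelial killing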); settings: imaging cell counts, at 1 µM; for red/green cell ratio (normalised): actives lie on both sides
# [14] = tested on: Aerobactin synthetase IucA (Klebsiella pneumoniae hvKP1); experiment: Biochemical IucA enzyme inhibition primary screen of the Spectrum library (AID 1346200); settings: malachite green pyrophosphate, A620, at 8 µM, stronger effect = lower value;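 further: 100% = wells without compound and 0% = wells lacking enzyme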
# [15] = sensitizers of A549 cells to miR-34 induction, primary screen, imaging, A549 dox-inducible miR-34, nuclei and caspase counts (AID 1347080;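 active means compounds whose cell count with miR-34 switched on is under 0.7 times the count with it off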); settings: A549 miR-34 inducible, Hoechst nuclei count, 48 h
# [16] = target: Mitogen-activated protein kinase 7 (Homo sapiens) (UniProt Q13164); experiment: ERK5 transactivation activators in reporter cells, primary screen, cell-based, HTS (AID 1508626;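 active means luciferase signal above three times the same-plate solvent-only control wells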;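 further: luciferase driven by Gal4-ERK5 fusion binding five Gal4 sites before minimal TATA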); settings: HeLa Gal4-ERK5 transactivation, 18 h, at 5 µM, stronger effect = higher value
# [17] = target: NAD(+) hydrolase SARM1 (Homo sapiens) (UniProt Q6SZW1); experiment: SARM1 TIR NADase inhibitors, cell lysate, NAD-Glo luminescence (AID 1508614;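 active means compound whose remaining NAD level is above about 45 nM, limit read from the data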); settings: SAM-TIR HEK293T lysate NADase, at 1 µM, stronger effect = higher value
# [18] = survival rescue of mitochondrial mutant cells in low glucose, primary screen, MELAS cybrids, Rieske KO mouse fibroblasts, CellTiter-Glo (AID 1508586;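 active means mean z-score across replicates of 1.96 or higher in either the MELAS or the Rieske mutant cell line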;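 further: z relative to plate mean and SD of compound and empty wells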)
# [19] = tested on: Aerobactin synthetase IucA (Klebsiella pneumoniae, hypervirulent); experiment: IucA enzyme inhibition, biochemical, LOPAC library, absorbance readout (AID 1346212); settings: IucA enzyme assay, absorbance (OD) readout; stronger effect = lower value; concentration not given here;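 further: 100% = no compound wells and 0% = no enzyme wells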
# [20] = viability rescue of complex I mutant cybrids, primary screen, cell-based, galactose medium, ATP luminescence (AID 1645843;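 active means z-score of at least 1.8 in each of two replicates, scored against plate mean and spread of sample wells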;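 further: positive z means more ATP and so rescue of galactose-driven cybrid death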); settings: complex I mutant cybrid cells, 72 h, stronger effect = higher value
# [21] = measured here: epithelial PC-3E GFP cell survival
# [22] = measured here: mesenchymal TEM4-18 mCherry cell survival
# [23] = measured here: relative caspase fold change +Dox/-Dox
# [24] = measured here: total cells with miR-34 induction, stronger effect = lower value
# [25] = measured here: total cells without miR-34 induction
# [26] = MELAS cybrid survival, CellTiter-Glo 48 h, stronger effect = higher value
# [27] = Rieske KO mouse fibroblast survival, CellTiter-Glo 72 h
# Mitogen-activated protein kinase 7 (Homo sapiens), sequence (Q13164 whole entry, looked up, the tested form may be a part): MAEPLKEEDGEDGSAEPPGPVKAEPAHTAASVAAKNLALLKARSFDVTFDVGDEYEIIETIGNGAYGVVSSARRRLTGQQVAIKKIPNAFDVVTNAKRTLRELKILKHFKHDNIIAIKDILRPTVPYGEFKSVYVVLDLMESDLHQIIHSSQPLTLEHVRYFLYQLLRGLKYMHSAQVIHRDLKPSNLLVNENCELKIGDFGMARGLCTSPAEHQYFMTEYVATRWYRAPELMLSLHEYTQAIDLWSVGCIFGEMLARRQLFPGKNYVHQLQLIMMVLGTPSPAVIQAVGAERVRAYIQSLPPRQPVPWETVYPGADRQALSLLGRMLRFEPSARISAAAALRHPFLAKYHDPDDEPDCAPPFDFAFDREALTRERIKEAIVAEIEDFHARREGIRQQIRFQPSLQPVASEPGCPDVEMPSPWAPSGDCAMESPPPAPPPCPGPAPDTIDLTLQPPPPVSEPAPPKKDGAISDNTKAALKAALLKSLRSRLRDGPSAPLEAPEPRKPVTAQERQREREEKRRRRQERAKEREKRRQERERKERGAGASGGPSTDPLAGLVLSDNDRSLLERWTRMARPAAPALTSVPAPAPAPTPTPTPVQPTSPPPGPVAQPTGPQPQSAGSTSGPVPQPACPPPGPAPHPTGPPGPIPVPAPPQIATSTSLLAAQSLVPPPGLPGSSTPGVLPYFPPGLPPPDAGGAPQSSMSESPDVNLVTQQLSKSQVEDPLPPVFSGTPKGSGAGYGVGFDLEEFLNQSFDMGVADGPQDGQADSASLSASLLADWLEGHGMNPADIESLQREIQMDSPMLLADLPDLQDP
# 6-phosphogluconate dehydrogenase, decarboxylating (Homo sapiens), sequence (P52209 whole entry, looked up): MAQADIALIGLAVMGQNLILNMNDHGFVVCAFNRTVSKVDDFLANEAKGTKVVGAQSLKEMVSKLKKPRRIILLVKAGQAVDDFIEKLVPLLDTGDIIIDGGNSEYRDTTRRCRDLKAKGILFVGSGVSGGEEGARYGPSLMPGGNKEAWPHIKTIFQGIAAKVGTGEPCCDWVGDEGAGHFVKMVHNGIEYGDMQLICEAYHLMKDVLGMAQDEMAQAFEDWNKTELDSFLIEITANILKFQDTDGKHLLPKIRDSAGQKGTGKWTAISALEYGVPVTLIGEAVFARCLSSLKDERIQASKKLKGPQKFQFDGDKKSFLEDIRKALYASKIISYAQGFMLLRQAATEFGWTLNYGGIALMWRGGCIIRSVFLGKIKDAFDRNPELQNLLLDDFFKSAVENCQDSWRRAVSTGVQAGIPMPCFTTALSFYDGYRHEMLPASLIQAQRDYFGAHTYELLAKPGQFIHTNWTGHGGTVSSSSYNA
# NAD(+) hydrolase SARM1 (Homo sapiens), sequence (Q6SZW1 whole entry, looked up): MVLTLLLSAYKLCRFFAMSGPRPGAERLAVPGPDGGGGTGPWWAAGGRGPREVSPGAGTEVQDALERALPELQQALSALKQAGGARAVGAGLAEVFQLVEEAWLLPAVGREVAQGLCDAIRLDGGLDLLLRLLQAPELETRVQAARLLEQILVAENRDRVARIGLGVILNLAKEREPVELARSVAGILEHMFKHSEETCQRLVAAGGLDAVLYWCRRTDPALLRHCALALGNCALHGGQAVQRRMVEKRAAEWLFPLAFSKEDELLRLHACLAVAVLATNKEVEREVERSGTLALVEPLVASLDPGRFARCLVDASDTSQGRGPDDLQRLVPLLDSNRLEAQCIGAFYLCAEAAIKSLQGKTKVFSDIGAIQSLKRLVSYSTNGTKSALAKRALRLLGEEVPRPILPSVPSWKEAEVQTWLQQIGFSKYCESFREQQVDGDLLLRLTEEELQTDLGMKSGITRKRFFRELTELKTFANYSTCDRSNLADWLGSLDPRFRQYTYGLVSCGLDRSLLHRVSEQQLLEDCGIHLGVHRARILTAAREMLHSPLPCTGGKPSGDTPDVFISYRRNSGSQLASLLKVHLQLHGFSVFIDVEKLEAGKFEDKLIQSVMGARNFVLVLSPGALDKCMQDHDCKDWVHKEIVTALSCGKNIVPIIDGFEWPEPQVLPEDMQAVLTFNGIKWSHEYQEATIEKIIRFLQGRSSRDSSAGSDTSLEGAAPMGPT
# ATP-dependent translocase ABCB1 (Homo sapiens), sequence (P08183 whole entry, looked up): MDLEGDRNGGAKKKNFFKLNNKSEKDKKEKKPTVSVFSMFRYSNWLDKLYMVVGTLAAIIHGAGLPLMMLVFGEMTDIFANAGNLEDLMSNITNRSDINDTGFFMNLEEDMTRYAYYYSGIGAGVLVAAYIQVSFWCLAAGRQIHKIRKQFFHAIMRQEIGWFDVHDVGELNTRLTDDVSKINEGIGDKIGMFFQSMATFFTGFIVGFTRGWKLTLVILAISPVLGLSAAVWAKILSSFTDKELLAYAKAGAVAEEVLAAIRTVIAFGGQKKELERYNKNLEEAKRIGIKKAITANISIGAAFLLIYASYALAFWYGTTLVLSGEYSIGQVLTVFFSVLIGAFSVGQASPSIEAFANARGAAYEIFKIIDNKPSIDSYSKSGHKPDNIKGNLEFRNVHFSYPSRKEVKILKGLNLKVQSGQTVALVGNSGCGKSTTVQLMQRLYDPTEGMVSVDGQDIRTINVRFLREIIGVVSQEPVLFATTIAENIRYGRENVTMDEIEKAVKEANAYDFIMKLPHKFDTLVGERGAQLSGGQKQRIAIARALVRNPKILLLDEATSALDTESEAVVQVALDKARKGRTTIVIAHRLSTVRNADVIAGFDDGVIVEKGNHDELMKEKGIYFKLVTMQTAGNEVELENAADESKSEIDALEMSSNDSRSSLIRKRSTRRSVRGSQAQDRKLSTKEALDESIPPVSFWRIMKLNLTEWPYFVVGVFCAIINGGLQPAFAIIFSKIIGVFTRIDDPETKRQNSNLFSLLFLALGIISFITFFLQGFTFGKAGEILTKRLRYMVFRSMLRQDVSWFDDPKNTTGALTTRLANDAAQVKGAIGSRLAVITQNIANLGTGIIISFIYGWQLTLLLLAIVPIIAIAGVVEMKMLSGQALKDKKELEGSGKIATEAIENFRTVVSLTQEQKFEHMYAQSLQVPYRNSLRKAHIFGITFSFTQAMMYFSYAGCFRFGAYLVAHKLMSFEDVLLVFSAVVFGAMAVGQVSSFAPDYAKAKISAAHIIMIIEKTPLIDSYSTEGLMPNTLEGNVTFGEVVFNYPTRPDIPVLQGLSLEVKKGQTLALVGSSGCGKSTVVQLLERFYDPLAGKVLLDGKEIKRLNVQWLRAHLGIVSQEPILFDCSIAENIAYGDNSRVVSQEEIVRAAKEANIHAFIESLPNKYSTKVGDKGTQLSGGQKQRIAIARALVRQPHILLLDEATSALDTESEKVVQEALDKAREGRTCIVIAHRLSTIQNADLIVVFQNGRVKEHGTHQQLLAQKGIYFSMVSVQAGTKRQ
compound,measurement,setting,value
COc1ccc2c3c([nH]c2c1)C(C)=NCC3,fluorescence slope change,[1],7.9% (inactive)
same,inhibition,[2],-62.4%
same,score,[3],1.32
same,rescue above control,[4],-1.53
same,cytochrome c release ratio,[5],0.94
same,inhibition of aggregation,[6],51%
same,glutamate uptake change,[7],48%
same,inclusion score,[8],2
same,aggregation suppression score,[9],0.883
same,survival,[10],6 (inactive)
same,parasite load remaining,[11],83.9% (inactive) and 28.8% (inactive) and 84.4% (inactive)
same,viability,[11],103% and 71.6% and 83.5%
same,inhibition,[12],-10.2% (inactive)
same,red/green cell ratio (normalised),[13],0.92 (inactive)
same,normalised cell number,[13]; [21],1.06
same,normalised cell number,[13]; [22],0.98
same,activity remaining,[14],124% (inactive)
same,fold change,[15]; stronger effect = lower value,0.95 (inactive)
same,fold change,[15]; [23],1.3
same,cell count,[15]; [24],8720
same,cell count,[15]; [25],9180
same,luciferase signal,[16],68 AU (inactive)
CCOP(=S)(OCC)Oc1nc(Cl)c(Cl)cc1Cl,inhibition,[12],-10.3% (inactive)
same,red/green cell ratio (normalised),[13],0.91 (inactive)
same,normalised cell number,[13]; [21],0.9
same,normalised cell number,[13]; [22],0.82
same,activity remaining,[14],79.3% (inactive)
same,fold change,[15]; stronger effect = lower value,0.887 (inactive)
same,fold change,[15]; [23],1.26
same,cell count,[15]; [24],8030
same,cell count,[15]; [25],9060
same,remaining NAD,[17],10 nM (inactive)
CNC(C)C(O)c1ccccc1 (configuration not stated),inhibition,[2],28.1% and 10.2%
same,score,[3],0.95 and 1.05
same,rescue above control,[4],-2.36 and -10.7
same,cytochrome c release ratio,[5],1.45 and 0.98
same,inhibition of aggregation,[6],84.6% and 51.5%
same,glutamate uptake change,[7],-17.5% and 6.9%
same,inclusion score,[8],2
same,aggregation suppression score,[9],1.13 and 1.02
same,parasite load remaining,[11],90.9% (inactive) and 53.2% (inactive)
same,viability,[11],77.9% and 114%
same,inhibition,[12],-20.1% (inactive)
same,red/green cell ratio (normalised),[13],0.97 (inactive)
same,normalised cell number,[13]; [21],1.05
same,normalised cell number,[13]; [22],1.03
same,activity remaining,[14],81.5% (inactive)
same,fold change,[15]; stronger effect = lower value,0.894 (inactive)
same,fold change,[15]; [23],2.97
same,cell count,[15]; [24],10800
same,cell count,[15]; [25],12100
same,remaining NAD,[17],10 nM (inactive)
same,luciferase signal,[16],24 AU (inactive)
C[C@H](N)[C@H](O)c1ccc(O)c(O)c1,inhibition,[2],6.31%
same,score,[3],1.43
same,rescue above control,[4],4.59
same,cytochrome c release ratio,[5],0.9
same,inhibition of aggregation,[6],7.58%
same,glutamate uptake change,[7],12.7%
same,inclusion score,[8],2
same,aggregation suppression score,[9],1.14
same,parasite load remaining,[11],61.3% (inactive) and 64.5% (inactive) and 57.8% (inactive)
same,viability,[11],93.6% and 73.6% and 105%
same,inhibition,[12],-1.74% (inactive)
same,red/green cell ratio (normalised),[13],1.17 (inactive)
same,normalised cell number,[13]; [21],1.01
same,normalised cell number,[13]; [22],1.18
same,activity remaining,[14],102% (inactive)
same,fold change,[15]; stronger effect = lower value,0.912 (inactive) and 0.869 (inactive)
same,fold change,[15]; [23],1.02 and 0.57
same,cell count,[15]; [24],9300 and 11200
same,cell count,[15]; [25],10200 and 12900
same,z-score,[18]; [26],-0.729 (inactive)
same,z-score,[18]; [27],-1.14
same,remaining NAD,[17],10 nM (inactive)
same,luciferase signal,[16],16 AU (inactive)
NCCc1c[nH]c2ccccc12,inhibition,[2],21.6%
same,score,[3],1.14
same,rescue above control,[4],-4.06
same,cytochrome c release ratio,[5],0.68
same,inhibition of aggregation,[6],21.6%
same,glutamate uptake change,[7],6.97%
same,inclusion score,[8],2
same,aggregation suppression score,[9],1.32
same,parasite load remaining,[11],148% (inactive)
same,viability,[11],88.3%
same,inhibition,[12],-12.7% (inactive)
same,red/green cell ratio (normalised),[13],1.06 (inactive)
same,normalised cell number,[13]; [21],0.86
same,normalised cell number,[13]; [22],0.92
same,activity remaining,[14],113% (inactive)
same,remaining activity,[19],89.5% (inactive)
same,fold change,[15]; stronger effect = lower value,1.02 (inactive)
same,fold change,[15]; [23],1.42
same,cell count,[15]; [24],9290
same,cell count,[15]; [25],9110
same,luciferase signal,[16],44 AU (inactive)
same,z-score,[20],0.19 (inactive)
CC(N)Cc1ccc(O)cc1 (configuration not stated),inhibition,[12],-0.0931% (inactive)
same,red/green cell ratio (normalised),[13],0.93 (inactive)
same,normalised cell number,[13]; [21],1.27
same,normalised cell number,[13]; [22],1.19
same,activity remaining,[14],111% (inactive)
same,remaining NAD,[17],10 nM (inactive)
[N-]=[N+]=CC(=O)OCC(N)C(=O)O (configuration not stated),inhibition,[2],30.9%
same,score,[3],1.27
same,rescue above control,[4],6.35
same,cytochrome c release ratio,[5],1.1
same,inhibition of aggregation,[6],-39.4%
same,glutamate uptake change,[7],-10.2%
same,inclusion score,[8],1
same,aggregation suppression score,[9],0.586
same,parasite load remaining,[11],3.63% (inactive)
same,viability,[11],82.2%
same,inhibition,[12],12.8% (inactive)
same,red/green cell ratio (normalised),[13],1.35 (inactive)
same,normalised cell number,[13]; [21],0.86
same,normalised cell number,[13]; [22],1.16
same,activity remaining,[14],105% (inactive)
same,fold change,[15]; stronger effect = lower value,0.832 (inactive)
same,fold change,[15]; [23],1.38
same,cell count,[15]; [24],601
same,cell count,[15]; [25],722
CC[N+]1(C)CCCC(OC(=O)C(O)(c2ccccc2)c2ccccc2)C1 (configuration not stated),fluorescence slope change,[1],17.6% (inactive)
same,inhibition,[2],-29.9%
same,score,[3],1.45
same,rescue above control,[4],-4.25
same,cytochrome c release ratio,[5],1.2
same,inhibition of aggregation,[6],91.6%
same,glutamate uptake change,[7],-17.4%
same,inclusion score,[8],2
same,aggregation suppression score,[9],1.25
same,survival,[10],2.83 (inactive)
same,parasite load remaining,[11],98.8% (inactive) and 137% (inactive)
same,viability,[11],99.5% and 99.4%
same,inhibition,[12],-2.23% (inactive)
same,red/green cell ratio (normalised),[13],0.98 (inactive)
same,normalised cell number,[13]; [21],1.12
same,normalised cell number,[13]; [22],1.1
same,activity remaining,[14],116% (inactive)
same,fold change,[15]; stronger effect = lower value,0.964 (inactive)
same,fold change,[15]; [23],1.14
same,cell count,[15]; [24],8700
same,cell count,[15]; [25],9020
same,z-score,[18]; [26],-0.637 (inactive)
same,z-score,[18]; [27],-0.323
same,luciferase signal,[16],84 AU (inactive)
O=C(O)CCC1NCC2CC1CN1CCCCC21 (configuration not stated),inhibition,[12],1.87% (inactive)
same,red/green cell ratio (normalised),"[13]; counts scaled to control wells, 1 = unselective",1.12 (inactive)
same,normalised cell number,[13]; [21],0.9
same,normalised cell number,[13]; [22],1.01
same,activity remaining,[14],120% (inactive)
N[C@H](CO)Cc1ccccc1,inhibition,[12],1.18% (inactive)
same,red/green cell ratio (normalised),[13],1 (inactive)
same,normalised cell number,[13]; [21],1.16
same,normalised cell number,[13]; [22],1.17
same,activity remaining,[14],102% (inactive)
